PubChem BioAssay (Tox21)
Records with an inconclusive call do not appear. A number with no mark means an inactive call. Calls follow the shape of the dose curve; as a rule, active = well fitted activation curve with a large enough effect in the repeat runs; inconclusive = weak or mixed curves; inactive = flat fitted curve, though single readings scatter.

assay: A CellTox Green Cytotoxicity Assay to monitor cytotoxicity in HepG2 cells - 32 hour (AID 1224883); settings: CellTox Green fluorescence; series mostly up to 76.8 µM; cytotoxicity increase: at the top concentration; also: nearly all actives have a fitted effect of over 50% in size
Text: National Center for Advancing Translational Sciences [NCATS]
NIH Chemical Genomics Center [NCGC]
U.S. Environmental Protection Agency [EPA]
National Institutes of Environmental Health Sciences [NIEHS]
National Toxicology Program [NTP]
Cell-based models are critical for drug discovery. Determining the natural cytotoxic effects resulting from test compounds is an essential research activity. A CellTox Green Cytotoxicity Assay to monitor cytotoxicity in real time of continues cell culture during 40 hours of the compound treatment was used to screen Tox21 10K library compounds in HepG2 cells. CellTox Green Cytotoxicity Assay is a nonlytic, homogeneous, biofluorescent method to measure cytotoxicity in cell culture after experimental manipulation. The assay system uses a proprietary asymmetric cyanine dye that is excluded from viable cells but preferentially stains the dead cell's DNA. […] Viable cells produce no appreciable increases in fluorescence. Therefore, the fluorescence signal produced by the binding interaction with dead cell DNA is proportional to cytotoxicity.
The mixture of HepG2 cell suspension and reagents were dispensed at 600cells/6 ul/well in 1536-well tissue culture treated black solid bottom plates using a Multidrop dispenser. After the assay plates were incubated at a 37 C/5% CO2 incubator for 5 hours, 23 nL of compounds dissolved in DMSO, positive and negative controls was transferred to the assay plate by a pintool work station. The plates were incubated at 37 C for 40 hours. The fluorescence intensity were measured at 0h, 8h, 16h, 24h, 32h and 40h time points using ViewLux plate reader during compound treatment.
% is scaled to controls: 0 for no effect and ±100 for the full control effect.

| Structure (SMILES) | cytotoxicity increase |
| --- | --- |
| CC(C)(C)C(=O)OCOP(=O)(COCCn1cnc2c(N)ncnc21)OCOC(=O)C(C)(C)C | -6.14% [at 35.3 µM] |
| CCOc1nc2cccc(C(=O)O)c2n1Cc1ccc(-c2ccccc2-c2nn[nH]n2)cc1 | -12% [at 35.3 µM] |
| CCCCCCCCN(C)C | -9.65% |
| Cc1ccc(C(C)c2ccc(C)c(C)c2)cc1C | 20.8% |
| O=C(c1ccc(O)cc1)c1ccc(O)cc1 | -0.89% |
| CCOc1ccc(NC(=O)CC(C)=O)cc1 | -11.7% |
| O=[N+]([O-])c1cc[n+]([O-])cc1 | 3.89% |
| Oc1ccc2c(c1)OCO2 | -1.62% |
| N#Cc1cc2ccccc2c2ccccc12 | -13.1% |
| OCCC1CCCCN1 (stereo not given) | -6.25% |
| NCCCOCCOCCOCCCN | 6.29% |
| Nc1ccc(C(=O)N2CC3CC(CN(Cc4ccccc4)C3)C2)cc1 | -5.05% [at 35.3 µM] |
| CC(C)c1ccc2c(C(C)C)cc(C(C)C)c(S(=O)(=O)O)c2c1 | -10% |
| COc1ccc(OC)c(OC)c1 | -3.81% |
| CCCOc1ccc2nc(NC(=O)OC)[nH]c2c1 | 3.64% [at 35.3 µM] |
| C=C(C)C(=O)OC(C)C | -7.88% |
| CN(C(=O)CCCOc1ccc2[nH]c(=O)ccc2c1)C1CCCCC1 | -4.16% [at 35.3 µM] |
| C=CC[N+]1([C@H]2C[C@H]3[C@@H]4CC[C@H]5C[C@H](OC(C)=O)[C@@H](N6CCCCC6)C[C@]5(C)[C@H]4CC[C@]3(C)[C@H]2OC(=O)CC)CCCCC1 | -4.57% [at 35.3 µM] |
| CNCC[C@@H](Oc1ccccc1C)c1ccccc1 | 18.4% [at 35.3 µM] |
| CCN(CC)CCOC(=O)C1(c2ccccc2)CCCC1 | 10.4% [at 35.3 µM] |

| Structure (SMILES) | cytotoxicity increase |
| --- | --- |
| CC(C)CCCCCCOC(=O)c1ccc(C(=O)OCCCCCCC(C)C)c(C(=O)OCCCCCCC(C)C)c1 | 2.69% |
| CC1=CC(=O)/C(=C(/C)O)C(=O)O1 | -10.2% |
| N#CCc1cccc(C(F)(F)F)c1 | -5.64% |
| CCCCC(CC)COCCCN (stereo not given) | 19.2% |
| O=C1CCCCCO1 | -1.01% |
| Cc1ccccn1 | -6.41% |
| C[C@@H](C1=C(CCN(C)C)Cc2ccccc21)c1ccccn1 | 28.6% [at 35.3 µM] |
| Cl/C(=C\n1cncn1)c1ccc(Cl)cc1Cl | 10.1% [at 35.3 µM] |
| Cc1ccccc1N=Nc1ccc(N=Nc2c(O)ccc3ccccc23)c(C)c1 | -15.5% [at 35.3 µM] |
| CCCCOC(=O)/C=C\C(=O)OCCCC | 22% |
| CN1CCC[C@@H]1c1cccnc1 | -22.4% [at 35.3 µM] |
| CC(=O)c1c(C)c([N+](=O)[O-])c(C(C)(C)C)c([N+](=O)[O-])c1C | -15.3% |
| CC1(C)[C@H]2CC[C@]1(C)[C@H](O)C2 | -11% |
| CCCCCCCCCCCCCCCC(=O)OC/C=C(C)/C=C/C=C(C)/C=C/C1=C(C)CCCC1(C)C | -5.87% |
| C=Cc1c(C)c2cc3[nH]c(cc4nc(cc5nc(cc1[nH]2)C(C)=C5CCC(=O)O)C(CCC(=O)O)=C4C)c(C)c3C=C | -21.8% [at 35.3 µM] |
| N#CCCNCCC#N | -0.0631% |
| CC(C)(C)c1ccc(OCC2CO2)cc1 (stereo not given) | 21.4% |
| Nc1nc(N)c(-c2ccccc2)s1 | -12.7% [at 35.3 µM] |
| S=C(S)NCCNC(=S)S | -22.9% |
| CCOc1cc(OCC)c(C(=O)CCC(=O)O)cc1OCC | -7.91% [at 35.3 µM] |
